PubChem BioAssay (NCI)
This is part of a sample that, as a whole, favours compounds with a hit. Of some 79,000 tested, about 15% had one in any assay. Activity calls are given as the source filed them. No stated cut-off is given here; in the data, active means growth inhibition above about 70%; inactive means the rest. Where a SMILES comes first, the peptide text is derived from it. The star is where a group is joined. Cbz = O=C(OCc1ccccc1)*

Experiments:
[1] = NCI Yeast Anticancer Drug Screen. Data for the rad50 strain (AID 155);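 further: 0% = growth of vehicle-only cultures of the same strain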; conditions: S. cerevisiae rad50 strain growth inhibition; at 50.0 µM; active compounds read high
Method in brief: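 Relative growth inhibition (compound vs vehicle) was measured in yeast with a defined repair-gene alteration.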

[2] = NCI Yeast Anticancer Drug Screen. Data for the mec2-1 strain (AID 157); conditions: S. cerevisiae mec2-1 strain, at 50.0 µM, active compounds read high
Method in brief: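 Growth inhibition is read against vehicle-treated controls after compound exposure of the mec2-1 yeast strain, which is defective in DNA damage repair or cell cycle control.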

[3] = NCI Yeast Anticancer Drug Screen. Data for the sgs1 mgt1 strain (AID 161);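 further: 0% = growth of cultures given vehicle only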; conditions: S. cerevisiae sgs1 mgt1 strain, at 50.0 µM, active compounds read high
Method in brief: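 Percent growth inhibition was derived by comparing compound-exposed mutant yeast with vehicle-exposed cultures. The strain carries alterations in DNA damage repair.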

[4] = NCI Yeast Anticancer Drug Screen. Data for the cln2 rad14 strain (AID 165);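 further: 0% = growth equal to vehicle treated cultures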; conditions: S. cerevisiae cln2 rad14 strain, at 50.0 µM, active compounds read high
Method in brief: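 Growth inhibition, relative to vehicle-treated controls, is the read-out. The test organism is a yeast strain with defined genetic alterations, cln2 rad14.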

[5] = NCI Yeast Anticancer Drug Screen. Data for the bub3 strain (AID 167); conditions: S. cerevisiae bub3 mutant strain, at 50.0 µM, active compounds read high
Method in brief: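 Screening used yeast with an engineered genetic alteration affecting cell cycle control. Compound-exposed cultures were compared with vehicle cultures, and reduced growth was taken as inhibition.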

[6] = NCI Yeast Anticancer Drug Screen. Data for the mlh1 rad18 strain (AID 175); conditions: S. cerevisiae mlh1 rad18 strain growth inhibition; at 50.0 µM; active compounds read high
Method in brief: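 Cells of a genetically altered yeast strain, deficient in DNA damage repair, were treated with compound. Their growth was then compared with that of vehicle-treated cultures to give inhibition.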

Measured: growth inhibition

CSc1n[nH]c(NC(=O)c2ccccc2Br)n1
inactive: [1] 4.2% | [2] -0.9% | [3] 29.4% | [4] -19.6% | [5] 3.65% | [6] 30.5%

CC(=O)OC1CN(c2ccc(Br)cc2)CC(OC(C)=O)CN(c2ccc(Br)cc2)C1 (centres undefined)
inactive: [1] 6.25% | [2] 9.7% | [3] -13.8% | [4] -32.9% | [5] -5.55% | [6] -13.3%

CCCCCCCCN1N=C(C)CCC1=O
inactive: [1] -7.55% | [2] -9.2% | [3] -0.45% | [4] -23.7% | [5] -25.7% | [6] -8.55%

Nc1ccccc1/C(O)=C1/CCOC1=O
inactive: [1] 0.6% | [2] -23.6% | [3] 2.15% | [4] 1.5% | [5] 15.3% | [6] -3.2%

CN(C)CCNC(=O)c1cnn(C)c1[N+](=O)[O-]
inactive: [1] 26.4% | [2] 8.75% | [3] 17.3% | [4] 13.2% | [5] 0% | [6] -59.1%

CN1c2cccc3cccc(c23)NC12CCCCC2
inactive: [1] 0.6% | [2] -20.5% | [3] -10.8% | [4] -62.2% | [5] 14.2% | [6] -10.8%

CN(C)CCOc1cccc(OCCN(C)C)n1
inactive: [1] 10.7% | [2] -3.25% | [3] 3.2% | [4] 1.1% | [5] 9.35% | [6] 8.7%

CCCC(C)OC(=O)CC(c1ccccc1)N1CCCCC1 (centres undefined)
inactive: [1] 41.7% | [2] -10.1% | [3] 23.4% | [4] -23.6% | [5] 40.2% | [6] 26.5%

CCCCCCCC/C=C/CCCCCCCCCCCC(=O)O
inactive: [1] -7.6% | [2] -39.2% | [3] -1.45% | [4] -46.5% | [5] -8.9% | [6] 2.35%

CCCCCCCCNC(=O)CBr
inactive: [1] 5.3% | [2] 9.85% | [3] 22.8% | [4] -25.4% | [5] 13.3% | [6] 6.15%

Cc1[nH]c2ccccc2c1C(=O)Cc1ccc(Cl)cc1Cl
inactive: [1] -3.6% | [2] 31.8% | [3] 32.2% | [4] -4.35% | [5] 23.8% | [6] 33.4%

CN1C2CCC1C1N=NN(c3cc(C(F)(F)F)cc(C(F)(F)F)c3)C1(N1CCOCC1)C2 (centres undefined)
inactive: [1] -20.9% | [2] -9.6% | [3] -27.7% | [4] 0.35% | [5] -11.9% | [6] -21.8%

O=C(Cc1cc2c(cc1[N+](=O)[O-])OCO2)c1c[nH]c2ccc(Br)cc12
inactive: [1] 6.45% | [2] -3.9% | [3] 19.6% | [4] 18.5% | [5] -2.2% | [6] 7.55%

CCOC(=O)C1=CC(C)(C(=O)OCC)Nc2c(nc(N)[nH]c2=O)N1 (centres undefined)
inactive: [1] -42.5% | [2] -12.9% | [3] -8.35% | [4] 4.35% | [5] -35.3% | [6] -19.9%

CCOC(=O)C(C)C(=O)NCc1ccccc1 (centres undefined)
inactive: [1] -4.55% | [2] -4.9% | [3] -6.8% | [4] -43.5% | [5] 9.35% | [6] 11.3%

CC(CCC(=O)O)[C@H]1CCC2[C@H]3C(CC(=O)[C@@]21C)[C@@]1(C)CCC(O)C[C@H]1C[C@@H]3O (some centres undefined)
inactive: [1] -7.75% | [2] -7.7% | [3] 5.9% | [4] -29.4% | [5] -17.1% | [6] -11.7%

CC(C)=C1C(=O)N(C)C(=O)C1C(N)=O (centres undefined)
inactive: [1] 0.1% | [2] 1.85% | [3] -15.9% | [4] -6.05% | [5] 2.85% | [6] 11.4%

CCCN1COC(OCCN(CC)CC)C(C)(C)C1 (centres undefined)
inactive: [1] 7.15% | [2] -4.35% | [3] -21.3% | [4] 6.7% | [5] 7.2% | [6] 12.9%

CCC1CNCCC1CC(=O)O (centres undefined)
inactive: [1] 7.95% | [2] -12.8% | [3] -2.05% | [4] 24.8% | [5] -1.2% | [6] -22.2%

CC(C)CC(F)(C(N)=O)C(N)=O
inactive: [1] -4.6% | [2] -4.15% | [3] -3.4% | [4] -3.05% | [5] -5.65% | [6] -4.2%

CC1CCCC(C)(C)/C1=N/O (centres undefined)
inactive: [1] 16.1% | [2] 20.2% | [3] 12.5% | [4] 12.8% | [5] 20.8% | [6] 6.7%

NC(=O)c1ccc2c(ccc3ccccc32)c1
inactive: [1] 48.5% | [2] 4.75% | [3] 5.05% | [4] -36% | [5] -1.8% | [6] -2.75%

COc1cc2c(cc1OC)C(C(c1ccccc1)c1ccccc1)N(C)CC2 (centres undefined)
inactive: [1] 9.9% | [2] 9.25% | [3] -16.7% | [4] 20.6% | [5] 3.25% | [6] 20.6%

CC(=O)Nc1nc(Cl)c2ncn(C3CCCO3)c2n1 (centres undefined)
inactive: [1] -13% | [2] -4% | [3] -9.35% | [4] -33.5% | [5] 0.6% | [6] 2.25%

CCCCCCCCCCCCCCCC(=O)OCC1OC(OC(=O)CCCCCCCCCCCCCCC)C(OC(=O)CCCCCCCCCCCCCCC)C(OC(=O)CCCCCCCCCCCCCCC)C1OC(=O)CCCCCCCCCCCCCCC (centres undefined)
inactive: [1] -19.8% | [2] -25.8% | [3] -19.9% | [4] -7.05% | [5] -24.7% | [6] -14.8%

CCC1OC(=O)CC(O)C(C)C(OC2OC(C)CC(N(C)C)C2O)C(CC=O)CC(C)C(=O)/C=C/C2(C)OC2C1C (centres undefined)
inactive: [1] -6.9% | [2] -7.55% | [3] -11.3% | [4] -1.55% | [5] -14% | [6] 1.8%

COc1ccc(C2OCCCO2)cc1
inactive: [1] 13.5% | [2] -19.1% | [3] -6.45% | [4] -34.4% | [5] -27.4% | [6] 4.45%

COc1ccc(NC(=S)N=Nc2c(O)[nH]c3ccccc23)cc1
inactive: [1] -43.2% | [2] -50% | [3] -33.9% | [4] -13.8% | [5] -41.4% | [6] -30.6%

CC(=O)N(C)c1ccc(N)cc1
inactive: [1] 33.5% | [2] 25.2% | [3] 24.9% | [4] -2.35% | [5] 31.8% | [6] 36.5%

S=C(NNC(=S)Nc1ccccc1Cl)NNc1ccccc1
inactive: [4] 68.2%
active: [1] 80.8% | [2] 82.8% | [3] 93.4% | [5] 82.8% | [6] 88.9%

CC(O)CCC(C)(C)[N+](=O)[O-] (centres undefined)
inactive: [1] 3.15% | [2] -6.85% | [3] 0.1% | [4] 10.8% | [5] 0.25% | [6] -0.9%

CSCCC(NC(=O)C(Cc1ccccc1)NC(=O)OCc1ccccc1)C(=O)O (stereo not drawn) (Cbz-Phe-Met-OH; configuration not given here)
inactive: [1] 5.1% | [2] -13.2% | [3] -1% | [4] -40.4% | [5] -4.95% | [6] 4.85%

N=C(CN1CCCCC1)N1CCCCC1
inactive: [1] -2.5% | [2] -15.3% | [3] -5.15% | [4] -58.1% | [5] 10.2% | [6] 12.6%

CC(C)COS(=O)(=O)O
inactive: [1] 19.2% | [2] 6.65% | [3] 20% | [4] 24.9% | [5] 15.2% | [6] 27.1%

O=C1c2cc(Cl)ccc2-c2ccc(N=Cc3ccccc3Cl)cc21
inactive: [1] 1.65% | [2] -1.55% | [3] -7.8% | [4] -89.5% | [5] 34.1% | [6] -1.35%

COc1ccc(C(=O)c2ccccc2)c(O)c1
inactive: [1] 13.1% | [2] 1.8% | [3] -10.6% | [4] 4.95% | [5] 0.55% | [6] 6.9%

COCCCNC1=C(C#N)C(=O)NC2(CCCC2)S1
inactive: [1] -35.6% | [2] -35.5% | [3] -18.5% | [4] -2.65% | [5] -30.8% | [6] -17.2%

CCCCC/C(=N\NC(N)=O)C1=CCCCC1
inactive: [1] 13.1% | [2] 7.6% | [3] -9.6% | [4] -19.9% | [5] -25.4% | [6] 18.4%

CCOC(=O)CC1(O)Oc2cc3c(cc2C(c2cc(OC)c(OC)c(OC)c2)C1C(=O)OCC)OCO3 (centres undefined)
inactive: [1] -0.75% | [2] -5.9% | [3] -21.6% | [4] -0.55% | [5] -1.45% | [6] 10.2%

Cc1cccc2c1Oc1ccccc1C2N1C(=O)/C(=C/c2ccc(Cl)c(Cl)c2)SC1=S (centres undefined)
inactive: [1] -3.8% | [2] -10.2% | [3] 6.75% | [4] 33.8% | [5] -17.8% | [6] 0.4%

OC1c2ccccc2CC1Br (centres undefined)
inactive: [1] -4.8% | [2] -3.8% | [3] -9.25% | [4] -25.4% | [5] 7.65% | [6] -8.15%

CCC(O)(c1ccc(OC)cc1)C(O)(CC)c1ccc(OC)cc1 (centres undefined)
inactive: [1] 9.2% | [2] 2.05% | [3] 16.4% | [4] 7.8% | [5] 5.85% | [6] 4.9%

CCCCCCCCCCCCCCCC(=O)Nc1ccn(C2OC(CO)C(O)C2O)c(=O)n1 (centres undefined)
inactive: [1] -1.45% | [2] -19.9% | [3] 6.75% | [4] 10.1% | [5] -6.8% | [6] -14.7%

C(=N\N=C\c1ccccc1)/c1ccccc1
inactive: [1] 14.7% | [2] 4.65% | [3] 3.5% | [4] -52.5% | [5] -1.15% | [6] 16.6%
